Source: PubChem BioAssay (NCI)
About 83,000 compounds went through this panel and 20% of them were active in at least one assay; those are over-represented in the sample as a whole.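 Treatment: one concentration, 48 hours, 96-well format. Scoring: percent growth, with anything below 10 considered active.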 The source made the active and inactive calls.

Tested on: MOLT-4 leukemia
Assay: NCI-60 one-dose screen, 48 h (100 = growth as untreated, 0 = no growth, -100 = all killed)
Details: 10 µM unless noted

**Q.** `Fc1ccc(-c2cc3nc(C(Cl)Cl)nc(-c4ccccc4)n3n2)cc1` was tested. Which growth did it give?
**A.** The growth was 23.6% (inactive).

**Q.** With `O=C(c1ccc(Cl)cc1)C1[C@H](c2ccc(Cl)cc2)[C@@H](c2ccccc2)NC12C(=O)Nc1ccc(Br)cc12` (stereo partly drawn) as the compound, how does the growth read?
**A.** Its growth is 6.17% (active).

**Q.** For `COc1ccccc1C(=O)CSc1nc(Nc2ccc(S(N)(=O)=O)cc2)c2ccccc2n1`, which growth is on record?
**A.** Its growth is 93% (inactive).

**Q.** `CC(C)(C)Nc1nc2c(OCCc3ccccc3)cccn2c1-c1ccccc1Cl` was tested. Which growth did it give?
**A.** The growth was -21.5% (active).

**Q.** How did the growth turn out when `CNC(=O)c1cc(-c2ccc(NC(=O)Nc3ccc(N4CCOCC4)c(C(F)(F)F)c3)cc2)nc2cccnc12` was run?
**A.** Its growth is 34.6% (inactive).

**Q.** How did the growth turn out when `CS(=O)(=O)c1ccc(-n2cc(/C=C/C(=O)c3ccc(NC(=O)CO[N+](=O)[O-])cc3)c(-c3ccc(Cl)cc3)n2)cc1` was run?
**A.** The growth was 119% (inactive).

**Q.** For `Cc1[nH]nc2ncc(C#Cc3cncc(C(=O)Nc4ccc(CN5CCN(C)CC5)c(C(F)(F)F)c4)c3)cc12`, which growth is on record?
**A.** Its growth is 20.4% (inactive).

**Q.** `CCN1C(=S)N(CC)C2C1N=C(SC)N2/N=C/C=C/c1ccccc1[N+](=O)[O-]` (stereo not drawn) was tested. Which growth did it give?
**A.** Its growth is 82.1% (inactive).

**Q.** Which growth does the source give for `C/C(=C(/c1ccc(Cl)cc1)c1ccc(OCCN)cc1)c1ccc(C)cc1` here?
**A.** The growth was 96.4% (inactive).

**Q.** With `O=[N+]([O-])c1ccc(O)c2ncccc12` as the compound, how does the growth read?
**A.** The growth was 19.9% (inactive).

**Q.** `Cc1cc(=O)oc2cc(OCCCOc3ccc(/C=C/C(=O)Nc4ccc(Cl)cc4)cc3)ccc12` was tested. Which growth did it give?
**A.** Its growth is 87.3% (inactive).

**Q.** With `Cc1ccc(-c2nc(C(Cl)Cl)nc3cc(-c4ccccc4)nn23)cc1` as the compound, how does the growth read?
**A.** Its growth is 10.4% (inactive).

**Q.** How did the growth turn out when `Nc1cc(-c2c[nH]c3ccc(F)cc23)nc2cc(-c3c[nH]c4ccc(F)cc34)nn12` was run?
**A.** Its growth is 39% (inactive).

**Q.** For `COc1cccc(N2CCN(c3ncnc4c3[nH]c3ccc(F)cc34)C[C@@H]2C)c1`, which growth is on record?
**A.** Its growth is -42% (active).

**Q.** `Cc1ccc(/C=C/c2nn3c(-c4ccco4)nnc3s2)cc1C` was tested. Which growth did it give?
**A.** The growth was 97.8% (inactive).

**Q.** `CCN1C(=S)N(CC)C2C1NN=C1SC(c3ccccc3)=CC(=O)N12` (stereo not drawn) was tested. Which growth did it give?
**A.** The growth was 97.7% (inactive).

**Q.** `CC(C)NC(=O)c1cc(-c2ccc(NC(=O)Nc3ccc(N4CCOCC4)c(C(F)(F)F)c3)cc2)nc2cccnc12` was tested. Which growth did it give?
**A.** The growth was 18.7% (inactive).

**Q.** `Cn1cc(-c2cc(N)n3nc(-c4cn(C)c5ccc(Cl)cc45)cc3n2)c2cc(Cl)ccc21` was tested. Which growth did it give?
**A.** The growth was 51% (inactive).

**Q.** Which growth does the source give for `NS(=O)(=O)c1cccc(Nc2nc(SCC(=O)c3ccc(Cl)cc3)nc3ccccc23)c1` here?
**A.** Its growth is 82.8% (inactive).

**Q.** Which growth does the source give for `Cc1sc2c(c1C)c(=O)nc1c(-c3nc(-c4ccc(F)cc4)no3)n[nH]n12` here?
**A.** Its growth is 104% (inactive).

**Q.** `CN1C(=O)N(c2ccccc2)C2N=C(N/N=C/c3ccccc3)SC21` (stereo not drawn) was tested. Which growth did it give?
**A.** The growth was 25.5% (inactive).

**Q.** With `O=C1C2=C(C(=O)c3c(O)cccc31)C(c1ccco1)c1sc(=O)[nH]c1S2` (stereo not drawn) as the compound, how does the growth read?
**A.** The growth was 0.849% (active).

**Q.** How did the growth turn out when `N[C@@H](Cc1cn(-c2c3ccccc3nc3ccccc23)nn1)C(=O)O` was run?
**A.** Its growth is 99.1% (inactive).

**Q.** For `Cc1sc2nc(NCc3ccccc3Cl)[nH]c(=O)c2c1C`, which growth is on record?
**A.** Its growth is 69.7% (inactive).

**Q.** Which growth does the source give for `COc1ccccc1/C=C/C=N/NC1=NC2C(S1)N(C)C(=O)N2C` (stereo not drawn) here?
**A.** The growth was 21% (inactive).

**Q.** `CC(=O)Nc1cc(F)cc(-c2ccc3[nH]cc(-c4ccccc4)c3n2)c1` was tested. Which growth did it give?
**A.** The growth was 9.24% (active).

**Q.** For `O=C(CSc1nc2sc3c(c2c(=O)n1-c1ccc(Cl)cc1)CCCC3)N/N=C/c1ccc(F)cc1`, which growth is on record?
**A.** Its growth is 69.3% (inactive).

**Q.** `Cc1ccccc1NC(=O)/C=C/c1ccc(OCCOc2ccc3c(C)cc(=O)oc3c2)cc1` was tested. Which growth did it give?
**A.** The growth was 93.2% (inactive).

**Q.** How did the growth turn out when `CCN(CC)c1ccc(C=O)c(OCc2cn(CC(=O)Nc3ccc(Cl)cc3)nn2)c1` was run?
**A.** Its growth is 51.9% (inactive).

**Q.** `CC(C)(C)OC(=O)N1C(=O)c2c(c3c4ccccc4[nH]c3c3ccc4ccccc4c23)C1=O` was tested. Which growth did it give?
**A.** Its growth is 38.2% (inactive).

**Q.** How did the growth turn out when `O=C(CSc1nc2sc3c(c2c(=O)n1-c1ccc(Cl)cc1)CCCC3)NNC(=O)Nc1cccc(C(F)(F)F)c1` was run?
**A.** Its growth is 8.64% (active).

**Q.** With `CC(=O)Oc1ccccc1C(=O)Nc1cc(C(C)C)ccc1C` as the compound, how does the growth read?
**A.** Its growth is 4.63% (active).

**Q.** For `N#Cc1c(-c2ccc(Cl)cc2)nc(SCc2ccc(F)cc2)nc1N1CCNCC1`, which growth is on record?
**A.** Its growth is 7.99% (active).

**Q.** With `COc1ccc(NC(=O)c2sc3nc(-c4cnccn4)cc(-c4cccs4)c3c2N)cc1` as the compound, how does the growth read?
**A.** The growth was 83.5% (inactive).

**Q.** `CNC(=O)c1cc(-c2ccc(NC(=O)Nc3ccc(N4CCN(C)CC4)c(C(F)(F)F)c3)cc2)nc2cccnc12` was tested. Which growth did it give?
**A.** The growth was -30.5% (active).

**Q.** `O=C(CSc1nccc(=O)[nH]1)Nc1ccc(-c2nc3ccccc3[nH]2)cc1` was tested. Which growth did it give?
**A.** The growth was 111% (inactive).

**Q.** For `O=C1c2c(c3c4cccnc4[nH]c3c3ccc4ccccc4c23)C(=O)N1CCO`, which growth is on record?
**A.** Its growth is 31.7% (inactive).

**Q.** `CN1CCN(Cc2ccc(NC(=O)c3cncc(C#Cc4cnc5ccc(N6CCSCC6)nn45)c3)cc2C(F)(F)F)CC1` was tested. Which growth did it give?
**A.** The growth was 4.9% (active).
